The results in this text go back to ChEMBL document CHEMBL3433997, “St. Jude Leishmania screening dataset” (2016).

“And” between values parts separate entries of the source, which are not always exact repeats. Equal values may be shown once.

This experiment concerns the target Hexose transporter 1 (Plasmodium falciparum) (UniProt O97467). Briefly: ST_JUDE_LEISH: Cytotoxicity at 2uM final concentration against transgenic Leishmania Mexicana promastigotes LmPfHT that are glucose transport deficient and complemented with the Plasmodium falciparum hexose transporter. Activity is measured by DNA content using SYBR green in vitro. Type of experiment: functional.
Usually inhibition stands for the drop in the measured response relative to a control, in per cent. On to `CCC1(C)N=C(N)N=C(N)N1c1ccc(Cl)cc1` (stereo not given), for which the inhibition was -0.9%.

`CN1CC=C(c2c[nH]c3ccc(Sc4ccccc4)cc23)CC1`: the inhibition is 2.9%.

Turning to `CC(=O)Nc1ccc2[nH]cc(C3CCN(CC4CCC(NC(=O)/C=C/c5ccc(Cl)c(Cl)c5)CC4)CC3)c2c1` (stereo not given), the inhibition is -0.56% and -1.03%.

On to `COC(=O)c1ccc(CC(C)NCC(O)c2cccc(I)c2)cc1` (stereo not given), for which the inhibition was -1%.

As to `Cc1cc2cc(CNCCc3ccccc3Br)ccc2nc1N`, the inhibition came out at 1.37%.

Consider `Cc1ccc(CC(C)NCC(O)c2cccc(C(F)(F)F)c2)cc1F` (stereo not given), for which the inhibition was determined as 6.24%.

For the compound `COc1ccc(C=CC(=O)NC2CCC(CN3CCC(c4c[nH]c5ccccc45)CC3)CC2)cc1OC` (stereo not given), the inhibition is 0.82% and 2.73%.

For the compound `Cc1[nH]c2ccccc2c1C1=CCN(CC2CC2C(=O)c2ccccc2)CC1` (stereo not given), the inhibition came out at 9.13%.

On to `O=[N+]([O-])c1ccc(Oc2c(Cl)cc(S(=O)(=O)N3CCC(CN4CCC(c5c[nH]c6ccccc56)CC4)CC3)cc2Cl)c(Cl)c1`, for which the inhibition worked out at 0.25%.

On to `O=C(/C=C/c1cc(C(F)(F)F)ccc1F)NC1CCC(CN2CCC(c3c[nH]c4ccccc34)CC2)CC1` (stereo not given), for which the inhibition was 5.67%.

Turning to `O=C(C=Cc1ccc(F)c(Br)c1)NC1CCC(CN2CCC(c3c[nH]c4ccccc34)CC2)CC1` (stereo not given), the inhibition was -0.2% and 4.24%.

Consider `O=C(NC1CCC(CN2CCC(c3c[nH]c4ccccc34)CC2)CC1)[C@H]1Cc2ccccc2CN1` (stereo not given in full), for which the inhibition came to 2.41%.

As for `COCC(=O)N(Cc1cccc(-c2ccc(CNCCc3ccccc3)cc2)c1)C1CCN(Cc2ccccc2)CC1`, the inhibition was determined as 5.42%.

As for `CCN(CC)CCN1C(=O)C(O)(c2ccccc2Cl)c2c1cc(C#N)cc2C(F)(F)F` (stereo not given), the inhibition is 2.02%.

`CCCc1cc([C@@H](O)[C@@H]2C[C@@H]3CCN2C[C@@H]3CC)c2ccccc2n1`: the inhibition is 3.99%.

As for `C=Cc1cc(OC)c2c(c1)c(=O)oc1c2cc(OC)c2c(O)ccc([C@H]3O[C@H]([C@H](C)O)[C@H](O)[C@H]3O)c21`, the inhibition is 32.6%.

For `CC[C@H]1CN2CC[C@H]1C[C@H]2[C@H](O)c1ccnc2ccc(O)cc12`, the inhibition was determined as 2.1%.

`O=C(NC1CCN(CC2(c3ccc(Cl)cc3)CCC2)CC1)c1cc[nH]n1`: the inhibition is -0.69%.

In the case of `CCC1(C)CC(CCNCc2ccccc2O)(c2ccc(F)cc2)CCO1` (stereo not given), the inhibition is 1.85%.

For the compound `CC(Cc1ccc(OCCCCOc2ccccc2)cc1)NCCc1ccccc1Cl` (stereo not given), the inhibition stood at 19.8%.

Consider `N#Cc1ccc(N(CC(=O)NCCc2ccccc2)CC2CC2)c2ccccc12`, for which the inhibition was 0.73%.

On to `CCc1ccc(CN2CCC(CN(C(=O)c3ccccc3)c3ccc(Cl)cc3)CC2)cc1`, for which the inhibition was 5.97%.

Turning to `CC(C)CNCc1cccc(-c2ccc(CN(C(=O)Nc3ccccc3)C3CCN(Cc4ccccc4)CC3)cc2)c1`, the inhibition amounted to 2.2%.

For `CCN(CC)CCOC(=O)C(OC)(c1ccccc1)c1ccccc1`, the inhibition was found to be 3%.

Consider `Cc1cc(-c2ncc[nH]2)ccc1-c1ccc(C(=O)N2CCc3cc4c(cc32)C2(CCN(C)CC2)CO4)cc1`, for which the inhibition was 1.74%.

Regarding `O=C(/C=C/c1ccc(Cl)cc1)NC1CCC(CN2CCC(c3c[nH]c4ccccc34)CC2)CC1` (stereo not given), the inhibition is 0.24% and -2.23%.

Consider `COC(=O)CN(C(=O)/C=C/c1ccc(Cl)c(Cl)c1)C1CCC(CN2CCC(c3c[nH]c4ccccc34)CC2)CC1` (stereo not given), for which the inhibition is 4.03%.

As to `CCCCCCCc1cc(O)c2c(c1)OC(C)(C)c1ccncc1-2`, the inhibition was determined as 2.54%.

For `S=C(NCCc1ccc(Cl)cc1)NC1CCC(CN2CCC(c3c[nH]c4ccccc34)CC2)CC1` (stereo not given), the inhibition is 0.01% and 3.61%.

For the compound `COc1ccc(CN2CCN(CCOC(c3ccccc3)c3ccc(Cl)cc3)CC2)c(O)c1` (stereo not given), the inhibition was determined as 10.7%.

With `O=C(Nc1cc(C(F)(F)F)cc(C(F)(F)F)c1)NC1CCC(CN2CCC(c3c[nH]c4ccccc34)CC2)CC1` (stereo not given), the inhibition was -1.6% and 4.26%.

Regarding `O=C(/C=C/c1ccc(Cl)c(Cl)c1)NCCC1CCC(N2CCC(c3c[nH]c4ccccc34)CC2)CC1` (stereo not given), the inhibition was determined as 7.76%.

Take `O=C(NC1CCC(CN2CCC(c3c[nH]c4ccccc34)CC2)CC1)c1cc2ccccc2o1` (stereo not given): the inhibition amounted to 0.9%.

`COc1coc(C(=O)NC2CCN(CC3(c4ccc(Cl)cc4)CCC3)CC2)c1OC`: the inhibition was determined as 4.52%.

For the compound `O=C(Nc1cc(C(F)(F)F)cc(C(F)(F)F)c1)c1cc(Cl)ccc1O`, the inhibition was 7.96%.

Take `O=C(NC1CCN(CCc2c[nH]c3ccc(F)cc23)CC1)c1ncc(-c2ccccc2)[nH]1`: the inhibition was found to be 4.4%.

Consider `Cc1cc(NC(=O)[C@H](CC(C)C)Nc2ccc(C#N)c3ccccc23)ccc1F`, for which the inhibition stood at 2.4%.

Take `CC(=O)N(Cc1ccccc1-c1ccc(CNCCc2ccccc2)cc1)C1CCN(Cc2ccccc2)CC1`: the inhibition stood at 2.41%.

As to `COc1cccc(CC(C)NCC(O)c2cccc(Cl)c2)c1` (stereo not given), the inhibition was determined as 2.67%.

Consider `O=C(/C=C/C=C/c1ccccc1)NC1CCC(CN2CCC(c3c[nH]c4ccccc34)CC2)CC1` (stereo not given), for which the inhibition is 0.67%.
